# Tests used:
# Assay in all cases: DAPPL (digital affinity profiling via proximity ligation, sequencing); 10 mM Tris-HCl pH 7.5, 50 mM NaCl, 1 mM DTT, 4% glycerol, room temperature, 30 min; GST-TFs on glutathione beads, 16-mer random dsDNA library, 0.1% formaldehyde crosslink after washing; high values mean tight binding
# FLI1 = target: T1, FLI1 (Homo sapiens, UniProt Q01543 1-452); conditions: protein: recombinant; tags: N-terminal GST; dsDNA, one strand shown
# T1 sequence: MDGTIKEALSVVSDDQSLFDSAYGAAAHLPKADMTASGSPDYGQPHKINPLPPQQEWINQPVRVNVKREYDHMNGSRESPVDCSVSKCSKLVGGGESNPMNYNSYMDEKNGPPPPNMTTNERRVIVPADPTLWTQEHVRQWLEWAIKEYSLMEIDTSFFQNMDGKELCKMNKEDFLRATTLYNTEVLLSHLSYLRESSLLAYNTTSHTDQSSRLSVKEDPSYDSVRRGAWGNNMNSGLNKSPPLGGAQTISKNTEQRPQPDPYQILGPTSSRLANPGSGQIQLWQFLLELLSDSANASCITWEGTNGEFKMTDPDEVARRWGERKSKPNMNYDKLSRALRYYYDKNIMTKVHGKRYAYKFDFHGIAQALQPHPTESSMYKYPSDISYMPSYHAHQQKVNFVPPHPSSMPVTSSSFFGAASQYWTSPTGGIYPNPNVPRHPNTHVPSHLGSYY
# Outline: (§1)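 Each value of binding signal is a hexamer's read frequency for a factor divided by the same hexamer's frequency in the tag-only sample. Barcoded, bead-captured GST fusions of human transcription factors made in yeast were pooled with that sample and incubated with 200 nmole of a random double-stranded 16-mer DNA library in Tris/NaCl/DTT/glycerol buffer at room temperature for 30 min. Washing, 0.1% formaldehyde crosslinking, proximity ligation, PCR and Illumina NextSeq500 sequencing followed.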
# ELK1 = target: T2, ELK1 (Homo sapiens, UniProt P19419 1-428); conditions: protein: recombinant; tags: N-terminal GST; dsDNA, one strand shown
# T2 sequence: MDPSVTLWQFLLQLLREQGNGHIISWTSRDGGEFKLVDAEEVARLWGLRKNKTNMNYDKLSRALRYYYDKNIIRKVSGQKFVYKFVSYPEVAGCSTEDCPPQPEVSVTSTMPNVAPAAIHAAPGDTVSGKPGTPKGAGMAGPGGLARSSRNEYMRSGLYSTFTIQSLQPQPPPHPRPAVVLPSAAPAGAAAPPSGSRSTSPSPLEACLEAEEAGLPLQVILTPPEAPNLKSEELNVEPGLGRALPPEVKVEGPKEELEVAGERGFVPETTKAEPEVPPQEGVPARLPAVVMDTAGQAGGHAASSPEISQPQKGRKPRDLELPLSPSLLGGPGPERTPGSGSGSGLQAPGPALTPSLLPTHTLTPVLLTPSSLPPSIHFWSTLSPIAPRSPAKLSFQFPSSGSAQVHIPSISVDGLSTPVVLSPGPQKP
# Outline: as §1
# GABPA = target: T3, GABPA (Homo sapiens, UniProt Q06546 1-454); conditions: protein: recombinant; tags: N-terminal GST; dsDNA, one strand shown
# T3 sequence: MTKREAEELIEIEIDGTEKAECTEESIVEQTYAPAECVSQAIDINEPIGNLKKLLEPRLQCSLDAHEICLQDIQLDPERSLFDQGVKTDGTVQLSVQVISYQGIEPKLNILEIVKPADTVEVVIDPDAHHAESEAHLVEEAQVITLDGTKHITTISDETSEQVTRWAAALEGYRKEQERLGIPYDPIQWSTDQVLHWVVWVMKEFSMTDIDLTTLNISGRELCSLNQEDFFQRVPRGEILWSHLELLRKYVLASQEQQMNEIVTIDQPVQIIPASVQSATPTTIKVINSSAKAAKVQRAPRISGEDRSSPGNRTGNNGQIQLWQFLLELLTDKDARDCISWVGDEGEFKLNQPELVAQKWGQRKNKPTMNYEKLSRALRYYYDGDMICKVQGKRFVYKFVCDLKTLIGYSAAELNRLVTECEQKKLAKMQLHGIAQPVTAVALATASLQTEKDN
# Outline: as §1
# ERG = target: T4, ERG (Homo sapiens, UniProt P11308 1-479); conditions: protein: recombinant; tags: N-terminal GST; dsDNA, one strand shown
# T4 sequence: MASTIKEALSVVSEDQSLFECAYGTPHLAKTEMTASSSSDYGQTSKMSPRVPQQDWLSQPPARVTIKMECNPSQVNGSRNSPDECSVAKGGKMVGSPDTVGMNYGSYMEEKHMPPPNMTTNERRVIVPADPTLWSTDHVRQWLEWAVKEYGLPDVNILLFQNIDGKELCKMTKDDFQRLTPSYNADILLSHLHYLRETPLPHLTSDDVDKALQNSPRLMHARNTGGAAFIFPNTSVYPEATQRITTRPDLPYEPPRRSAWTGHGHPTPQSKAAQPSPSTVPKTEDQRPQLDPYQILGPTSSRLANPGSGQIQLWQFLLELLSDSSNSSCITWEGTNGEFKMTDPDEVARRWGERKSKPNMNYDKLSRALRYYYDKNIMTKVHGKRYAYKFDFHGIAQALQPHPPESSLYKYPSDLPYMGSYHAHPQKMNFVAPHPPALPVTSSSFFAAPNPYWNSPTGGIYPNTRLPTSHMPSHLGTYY
# Outline: as §1
# ELF1 = ELF1 (Homo sapiens, UniProt P32519 1-619); conditions: protein: recombinant; tags: N-terminal GST; dsDNA, one strand shown
# Chain of ELF1 (P32519 whole entry): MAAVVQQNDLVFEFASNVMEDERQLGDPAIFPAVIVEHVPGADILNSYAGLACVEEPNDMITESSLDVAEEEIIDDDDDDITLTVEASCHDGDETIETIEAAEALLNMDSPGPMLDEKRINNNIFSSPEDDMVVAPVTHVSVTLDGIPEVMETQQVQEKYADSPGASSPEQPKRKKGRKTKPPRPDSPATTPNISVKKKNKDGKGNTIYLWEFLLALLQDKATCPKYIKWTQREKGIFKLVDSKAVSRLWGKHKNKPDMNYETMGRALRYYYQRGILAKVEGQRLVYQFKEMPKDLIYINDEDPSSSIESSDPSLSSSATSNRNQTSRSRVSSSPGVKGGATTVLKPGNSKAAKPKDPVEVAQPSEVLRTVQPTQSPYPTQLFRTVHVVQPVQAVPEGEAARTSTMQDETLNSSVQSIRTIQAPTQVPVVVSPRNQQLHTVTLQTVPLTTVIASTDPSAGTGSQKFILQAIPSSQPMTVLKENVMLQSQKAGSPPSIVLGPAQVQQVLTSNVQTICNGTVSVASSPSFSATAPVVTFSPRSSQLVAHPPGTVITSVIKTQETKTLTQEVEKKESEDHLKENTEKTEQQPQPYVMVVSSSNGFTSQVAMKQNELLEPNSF
# Outline: as §1
# EHF = target: T5, EHF (Homo sapiens, UniProt Q9NZC4 1-300); conditions: protein: recombinant; tags: N-terminal GST; dsDNA, one strand shown
# T5 sequence: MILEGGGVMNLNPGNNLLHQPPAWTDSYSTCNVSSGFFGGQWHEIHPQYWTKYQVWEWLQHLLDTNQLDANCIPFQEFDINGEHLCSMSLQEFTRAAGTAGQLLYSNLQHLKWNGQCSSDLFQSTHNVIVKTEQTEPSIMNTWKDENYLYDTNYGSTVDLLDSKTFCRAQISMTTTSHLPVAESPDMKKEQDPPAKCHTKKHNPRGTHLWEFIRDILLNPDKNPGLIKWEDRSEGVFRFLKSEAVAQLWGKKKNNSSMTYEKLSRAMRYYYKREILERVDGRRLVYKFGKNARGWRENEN
# Outline: as §1
# SPI1 = SPI1 (Homo sapiens, UniProt P17947 1-270); conditions: protein: recombinant; tags: N-terminal GST; dsDNA, one strand shown
# Outline: as §1
# SPIB = SPIB (Homo sapiens, UniProt Q01892 1-262); conditions: protein: recombinant; tags: N-terminal GST; dsDNA, one strand shown
# Chain of SPIB (Q01892 whole entry): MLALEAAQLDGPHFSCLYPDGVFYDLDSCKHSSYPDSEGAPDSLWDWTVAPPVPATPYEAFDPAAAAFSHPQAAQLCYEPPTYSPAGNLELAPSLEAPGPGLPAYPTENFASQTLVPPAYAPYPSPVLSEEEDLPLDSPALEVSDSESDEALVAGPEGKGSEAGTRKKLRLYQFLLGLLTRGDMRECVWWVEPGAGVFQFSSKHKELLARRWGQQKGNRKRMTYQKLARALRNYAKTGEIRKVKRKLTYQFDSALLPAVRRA
# Outline: as §1
# ELK3 = target: T6, ELK3 (Homo sapiens, UniProt P41970 1-407); conditions: protein: recombinant; tags: N-terminal GST; dsDNA, one strand shown
# T6 sequence: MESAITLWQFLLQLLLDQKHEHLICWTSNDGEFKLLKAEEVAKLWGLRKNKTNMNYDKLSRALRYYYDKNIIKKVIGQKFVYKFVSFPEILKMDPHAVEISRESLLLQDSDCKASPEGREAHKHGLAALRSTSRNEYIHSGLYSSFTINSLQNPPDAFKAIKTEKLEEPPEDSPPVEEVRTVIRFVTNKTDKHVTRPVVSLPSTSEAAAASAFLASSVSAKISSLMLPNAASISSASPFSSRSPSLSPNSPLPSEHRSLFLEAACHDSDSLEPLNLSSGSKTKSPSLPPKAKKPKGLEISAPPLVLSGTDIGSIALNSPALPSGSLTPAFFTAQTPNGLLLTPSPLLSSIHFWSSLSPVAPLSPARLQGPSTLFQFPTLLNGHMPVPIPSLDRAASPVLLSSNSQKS
# Outline: as §1
# FEV = target: T7, FEV (Homo sapiens, UniProt Q99581 1-238); conditions: protein: recombinant; tags: N-terminal GST; dsDNA, one strand shown
# T7 sequence: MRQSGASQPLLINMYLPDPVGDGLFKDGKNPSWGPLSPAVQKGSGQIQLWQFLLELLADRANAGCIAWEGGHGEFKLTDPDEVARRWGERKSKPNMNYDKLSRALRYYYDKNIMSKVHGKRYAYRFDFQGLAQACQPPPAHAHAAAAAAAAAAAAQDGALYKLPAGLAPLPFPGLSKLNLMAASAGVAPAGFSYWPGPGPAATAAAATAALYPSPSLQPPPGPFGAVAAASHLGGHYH
# Outline: as §1
# ETV5 = ETV5 (Homo sapiens, UniProt P41161 1-510); conditions: protein: recombinant; tags: N-terminal GST; dsDNA, one strand shown
# Chain of ETV5 (P41161 whole entry): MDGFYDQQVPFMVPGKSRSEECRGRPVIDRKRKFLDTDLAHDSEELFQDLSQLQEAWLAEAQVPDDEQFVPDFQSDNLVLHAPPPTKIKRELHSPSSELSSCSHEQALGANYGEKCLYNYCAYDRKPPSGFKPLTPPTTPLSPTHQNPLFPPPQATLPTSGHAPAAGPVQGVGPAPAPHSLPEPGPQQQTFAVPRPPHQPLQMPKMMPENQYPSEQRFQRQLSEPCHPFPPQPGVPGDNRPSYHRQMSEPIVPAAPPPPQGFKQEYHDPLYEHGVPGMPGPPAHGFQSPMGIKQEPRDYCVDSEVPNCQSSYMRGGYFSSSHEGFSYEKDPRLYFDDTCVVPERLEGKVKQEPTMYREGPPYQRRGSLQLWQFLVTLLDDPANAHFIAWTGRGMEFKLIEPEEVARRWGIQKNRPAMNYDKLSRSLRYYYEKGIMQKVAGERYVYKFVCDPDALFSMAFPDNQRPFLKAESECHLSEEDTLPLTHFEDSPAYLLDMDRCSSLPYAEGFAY
# Outline: as §1
# HSF1 = HSF1 (Homo sapiens, UniProt Q00613 1-529); conditions: protein: recombinant; tags: N-terminal GST; chain copies: 3; dsDNA, one strand shown
# Chain of HSF1 (Q00613 whole entry): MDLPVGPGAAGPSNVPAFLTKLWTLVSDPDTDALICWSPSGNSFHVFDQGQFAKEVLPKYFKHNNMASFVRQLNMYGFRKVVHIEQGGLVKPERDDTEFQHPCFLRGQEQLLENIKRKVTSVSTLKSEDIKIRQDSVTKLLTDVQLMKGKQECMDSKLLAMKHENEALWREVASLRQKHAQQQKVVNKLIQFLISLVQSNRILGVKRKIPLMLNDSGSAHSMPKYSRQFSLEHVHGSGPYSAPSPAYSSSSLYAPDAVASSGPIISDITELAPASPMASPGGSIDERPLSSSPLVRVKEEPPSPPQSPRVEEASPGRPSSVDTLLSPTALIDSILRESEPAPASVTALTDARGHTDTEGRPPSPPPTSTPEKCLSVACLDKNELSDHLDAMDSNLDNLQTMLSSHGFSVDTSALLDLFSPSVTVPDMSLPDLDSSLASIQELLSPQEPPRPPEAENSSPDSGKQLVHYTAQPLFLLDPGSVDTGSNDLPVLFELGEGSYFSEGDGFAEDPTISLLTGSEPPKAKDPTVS
# Outline: as §1
# SPIC = target: T8, SPIC (Homo sapiens, UniProt Q8N5J4 1-248); conditions: protein: recombinant; tags: N-terminal GST; dsDNA, one strand shown
# T8 sequence: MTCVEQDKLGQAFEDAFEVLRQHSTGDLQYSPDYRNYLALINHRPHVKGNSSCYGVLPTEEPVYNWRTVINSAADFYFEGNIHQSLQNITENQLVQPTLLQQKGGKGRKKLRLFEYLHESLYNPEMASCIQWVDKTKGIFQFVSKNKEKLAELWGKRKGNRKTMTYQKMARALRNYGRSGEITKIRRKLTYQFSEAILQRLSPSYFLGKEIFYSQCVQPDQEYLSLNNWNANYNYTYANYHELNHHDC
# Outline: as §1
# ELF4 = ELF4 (Homo sapiens, UniProt Q99607 1-663); conditions: protein: recombinant; tags: N-terminal GST; dsDNA, one strand shown
# Chain of ELF4 (Q99607 whole entry): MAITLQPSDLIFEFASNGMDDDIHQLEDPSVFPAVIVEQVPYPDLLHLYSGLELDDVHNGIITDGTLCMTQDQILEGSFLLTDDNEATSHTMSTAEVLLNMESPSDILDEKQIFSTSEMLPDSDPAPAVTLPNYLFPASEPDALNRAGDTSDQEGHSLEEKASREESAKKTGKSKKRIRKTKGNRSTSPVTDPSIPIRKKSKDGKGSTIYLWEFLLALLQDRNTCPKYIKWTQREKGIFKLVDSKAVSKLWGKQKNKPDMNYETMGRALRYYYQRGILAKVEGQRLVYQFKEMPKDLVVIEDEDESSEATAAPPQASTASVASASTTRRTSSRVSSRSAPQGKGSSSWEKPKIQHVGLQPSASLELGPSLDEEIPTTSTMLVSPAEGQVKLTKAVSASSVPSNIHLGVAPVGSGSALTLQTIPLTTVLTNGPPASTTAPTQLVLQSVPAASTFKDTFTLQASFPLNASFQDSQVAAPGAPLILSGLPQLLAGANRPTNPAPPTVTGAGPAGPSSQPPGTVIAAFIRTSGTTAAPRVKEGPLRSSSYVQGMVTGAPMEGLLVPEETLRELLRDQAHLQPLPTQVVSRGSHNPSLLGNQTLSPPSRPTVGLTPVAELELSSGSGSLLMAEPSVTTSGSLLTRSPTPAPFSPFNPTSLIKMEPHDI
# Outline: as §1
# ELK4 = target: T9, ELK4 (Homo sapiens, UniProt P28324-2 1-405); conditions: protein: recombinant; tags: N-terminal GST; dsDNA, one strand shown
# T9 sequence: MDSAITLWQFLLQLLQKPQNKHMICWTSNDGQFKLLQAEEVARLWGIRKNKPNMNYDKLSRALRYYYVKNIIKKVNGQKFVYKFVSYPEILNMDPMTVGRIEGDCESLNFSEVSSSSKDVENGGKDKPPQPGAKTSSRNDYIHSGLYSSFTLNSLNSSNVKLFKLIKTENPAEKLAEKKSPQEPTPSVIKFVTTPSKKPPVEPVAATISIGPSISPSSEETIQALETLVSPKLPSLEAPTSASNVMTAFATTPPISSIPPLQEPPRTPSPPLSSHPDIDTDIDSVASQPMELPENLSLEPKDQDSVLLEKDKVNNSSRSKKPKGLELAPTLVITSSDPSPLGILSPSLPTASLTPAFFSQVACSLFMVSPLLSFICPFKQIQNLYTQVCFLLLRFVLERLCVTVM
# Outline: as §1
# ETV2 = target: T10, ETV2 (Homo sapiens, UniProt O00321 1-342); conditions: protein: recombinant; tags: N-terminal GST; dsDNA, one strand shown
# T10 sequence: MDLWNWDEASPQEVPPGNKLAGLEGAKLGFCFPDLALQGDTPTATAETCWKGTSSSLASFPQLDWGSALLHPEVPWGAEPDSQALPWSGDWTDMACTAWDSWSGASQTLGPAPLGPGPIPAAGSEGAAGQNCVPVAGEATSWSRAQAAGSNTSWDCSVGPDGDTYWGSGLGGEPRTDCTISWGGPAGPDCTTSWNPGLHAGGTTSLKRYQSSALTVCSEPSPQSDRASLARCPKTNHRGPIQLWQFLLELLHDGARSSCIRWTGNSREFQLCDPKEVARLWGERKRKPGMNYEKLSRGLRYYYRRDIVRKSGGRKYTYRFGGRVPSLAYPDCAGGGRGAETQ
# Outline: as §1
# ELF3 = target: T11, ELF3 (Homo sapiens, UniProt P78545 1-371); conditions: protein: recombinant; tags: N-terminal GST; dsDNA, one strand shown
# T11 sequence: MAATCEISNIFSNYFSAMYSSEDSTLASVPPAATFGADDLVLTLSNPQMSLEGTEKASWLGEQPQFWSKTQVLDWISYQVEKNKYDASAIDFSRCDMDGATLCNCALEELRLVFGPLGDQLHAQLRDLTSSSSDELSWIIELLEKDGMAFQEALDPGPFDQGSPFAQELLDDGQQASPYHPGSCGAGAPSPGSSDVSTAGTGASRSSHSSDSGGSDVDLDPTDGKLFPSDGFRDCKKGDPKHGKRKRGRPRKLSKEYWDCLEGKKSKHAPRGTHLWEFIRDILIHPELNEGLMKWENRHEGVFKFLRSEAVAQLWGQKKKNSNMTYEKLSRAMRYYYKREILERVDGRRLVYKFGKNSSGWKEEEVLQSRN
# Outline: as §1
# CRX = CRX (Homo sapiens, UniProt O43186 1-299); conditions: protein: recombinant; tags: N-terminal GST; dsDNA, one strand shown
# Chain of CRX (O43186 whole entry): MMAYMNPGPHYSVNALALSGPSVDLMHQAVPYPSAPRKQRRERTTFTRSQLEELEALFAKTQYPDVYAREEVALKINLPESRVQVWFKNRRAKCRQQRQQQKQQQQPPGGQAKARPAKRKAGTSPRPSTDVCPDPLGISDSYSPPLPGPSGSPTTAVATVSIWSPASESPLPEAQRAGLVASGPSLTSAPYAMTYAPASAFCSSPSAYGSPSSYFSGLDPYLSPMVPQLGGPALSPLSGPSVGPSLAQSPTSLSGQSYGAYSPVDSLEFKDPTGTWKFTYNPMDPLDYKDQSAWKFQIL
# Outline: as §1
# ETV1 = ETV1 (Homo sapiens, UniProt P50549 1-477); conditions: protein: recombinant; tags: N-terminal GST; dsDNA, one strand shown
# Chain of ETV1 (P50549 whole entry): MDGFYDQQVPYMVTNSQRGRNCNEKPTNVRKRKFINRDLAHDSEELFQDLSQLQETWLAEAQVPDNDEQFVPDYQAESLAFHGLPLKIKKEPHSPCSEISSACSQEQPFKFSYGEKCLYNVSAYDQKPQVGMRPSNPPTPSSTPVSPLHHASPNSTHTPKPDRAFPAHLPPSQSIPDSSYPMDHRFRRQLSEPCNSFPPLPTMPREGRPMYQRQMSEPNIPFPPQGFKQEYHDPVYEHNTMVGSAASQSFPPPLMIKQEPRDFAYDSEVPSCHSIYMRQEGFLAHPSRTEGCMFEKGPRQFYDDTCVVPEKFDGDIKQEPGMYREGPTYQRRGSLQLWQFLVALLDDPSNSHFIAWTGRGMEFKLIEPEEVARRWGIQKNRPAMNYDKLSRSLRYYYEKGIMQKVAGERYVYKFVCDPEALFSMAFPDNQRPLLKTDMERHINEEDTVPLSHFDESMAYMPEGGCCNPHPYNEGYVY
# Outline: as §1
sequence,measurement,setting,value
ATTTTT,binding signal,FLI1,"1.14 fold enrichment (6-mer frequency, TF over GST control)"
same,binding signal,ELK1,"1.14 fold enrichment (6-mer frequency, TF over GST control)"
same,binding signal,GABPA,"1.13 fold enrichment (6-mer frequency, TF over GST control)"
same,binding signal,ERG,"1.1 fold enrichment (6-mer frequency, TF over GST control)"
same,binding signal,ELF1,"1.14 fold enrichment (6-mer frequency, TF over GST control)"
same,binding signal,EHF,"1.22 fold enrichment (6-mer frequency, TF over GST control)"
same,binding signal,SPI1,"1.18 fold enrichment (6-mer frequency, TF over GST control)"
same,binding signal,SPIB,"1.19 fold enrichment (6-mer frequency, TF over GST control)"
same,binding signal,ELK3,"1.12 fold enrichment (6-mer frequency, TF over GST control)"
same,binding signal,FEV,"1.15 fold enrichment (6-mer frequency, TF over GST control)"
same,binding signal,ETV5,"1.21 fold enrichment (6-mer frequency, TF over GST control)"
same,binding signal,HSF1,"1.31 fold enrichment (6-mer frequency, TF over GST control)"
same,binding signal,SPIC,"1.1 fold enrichment (6-mer frequency, TF over GST control)"
same,binding signal,ELF4,"1.19 fold enrichment (6-mer frequency, TF over GST control)"
same,binding signal,ELK4,"1.31 fold enrichment (6-mer frequency, TF over GST control)"
same,binding signal,ETV2,"1.29 fold enrichment (6-mer frequency, TF over GST control)"
same,binding signal,ELF3,"1.2 fold enrichment (6-mer frequency, TF over GST control)"
same,binding signal,CRX,"1.28 fold enrichment (6-mer frequency, TF over GST control)"
same,binding signal,ETV1,"1.28 fold enrichment (6-mer frequency, TF over GST control)"

# From PMC7862700, “An all-to-all approach to the identification of sequence-specific readers for epigenetic DNA modifications on cytosine”
